# Assay outcomes: PubChem BioAssay, National Center for Advancing Translational Sciences (NCATS)
# Rows were chosen to be rich in hits. Some 2.4% of all compounds tested hit in one or more screens of this group.
# D2 PAM-1: human D2 receptor positive allosteric modulation; P14416; DiscoveRx D2 beta-arrestin cells, luminescence, 90 min; 100% = 57 uM dopamine signal; hit rate 0.23% among 360,000; potentiation, % (concentration not given with the values); in the data active means potentiation above about 50%; inconclusive means mostly about 30% to 49%
# Target sequence (P14416 whole entry, looked up): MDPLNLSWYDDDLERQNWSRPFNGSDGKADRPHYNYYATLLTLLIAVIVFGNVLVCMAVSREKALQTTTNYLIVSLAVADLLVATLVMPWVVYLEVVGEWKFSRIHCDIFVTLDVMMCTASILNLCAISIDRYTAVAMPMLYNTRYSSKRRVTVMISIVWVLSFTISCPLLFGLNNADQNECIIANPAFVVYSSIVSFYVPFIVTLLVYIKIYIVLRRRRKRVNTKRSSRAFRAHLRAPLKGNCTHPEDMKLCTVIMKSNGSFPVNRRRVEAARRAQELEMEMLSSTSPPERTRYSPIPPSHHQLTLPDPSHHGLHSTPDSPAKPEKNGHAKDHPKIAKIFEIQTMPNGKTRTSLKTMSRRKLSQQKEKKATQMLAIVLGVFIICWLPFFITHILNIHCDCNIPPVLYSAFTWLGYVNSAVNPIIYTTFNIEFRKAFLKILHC
#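 D2 cells co-treated with compound plus 50 nM dopamine (EC20) for 90 min at 37 deg C to detect potentiation. Beta-arrestin recruitment was read as enzyme-fragment luminescence after 1 h at ambient temperature. Full response was set by 57 uM dopamine.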
# D2 antag: antagonists of human D2 dopamine receptor | inhibition, % at 10 µM | hit rate 2% among 340,000 | HEK293 TREx D2 cells, calcium flux, dopamine EC80; in the data active means inhibition above about 30%; inactive means below that, where a call was filed; further: 0% is about no effect
#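 Dopamine at EC80 is the agonist stimulus; test compounds precede it by 180 s. Calcium flux read kinetically in a force-coupled, inducible HEK293 T-REx D2 cell line.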
# D2 ag-1: human D2 receptor agonism in beta-arrestin assay; P14416; DiscoveRx PathHunter D2 beta-arrestin, luminescence, 90 min; 100% = 57 uM dopamine signal; AID 624465; hit rate 0.084% among 360,000; activation, % (no concentration beside the values); in the data active means activation above about 40%; inconclusive means between about 15% and that limit
#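 DiscoveRx PathHunter D2 beta-arrestin cells (2,100/well) attached overnight, then compound-stimulated 90 min at 37 C in HBSS/10 mM HEPES/0.1% Tween-20 buffer; beta-galactosidase complementation read by luminescence after 1 h at ambient temperature. Dopamine 57 uM final (EC100) as control.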
# D2 ag-2: activates the human D2 dopamine receptor; P14416; HEK293 T-REx D2 cells, calcium flux agonist mode; activation, % at 2 µM; hit rate 0.53% among 340,000;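 active means activation over 3 SD above normal in the single-dose calcium agonist read, cut at about 30% in these data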; further: 0% is about no effect
#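 In this primary screen, compounds producing a positive calcium signal within 180 s of addition to tetracycline-induced, force-coupled HEK293 Trex D2 cells are flagged; cells are dye-loaded with a no-wash calcium kit beforehand.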
# D2 PAM-2: D2 dopamine receptor (human) potentiation; potentiation, % at 10 µM; hit rate 0.34% among 340,000; HEK293 T-REx D2, calcium flux, EC20 dopamine potentiation;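 active means potentiation over 3 SD above the plate norm, cut at about 30% in these data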; further: 0% is about no effect
#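 Tetracycline-induced HEK293 T-REx cells force-coupled to calcium signalling expressed D2; compounds were pin-added after a 10 s baseline, read kinetically 180 s, then an EC20 dopamine challenge followed with a further 180 s calcium read.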
# * marks the source's active call; other numbers are inactive results; ? = inconclusive; / = not tested or not shown.
SMILES,D2 PAM-1,D2 antag,D2 ag-1,D2 ag-2,D2 PAM-2
CCC(C)Sc1nc2c(c(=O)[nH]c(=O)n2C)n1CCc1ccccc1 (configuration not stated),-11,-28,2,1,17
COc1cccc2[nH]c(C(=O)NCc3ccccc3)cc12,-13,42*,-2,-2,-28
CN(CCC1CCOCC1)C(=O)c1cc(COc2c(F)cccc2F)on1,3,31*,2,1,2
O=C(Nc1ccncc1)c1cc2ccccc2cc1O,137*,0,?,3,20
Cn1nc(-c2ccc(Cl)cc2)c2cc(C(=O)N3CCOCC3)sc21,-3,31*,1,0,10
COc1ccc(-c2cc(C(=O)Nc3cccnc3Cl)no2)cc1,3,18,3,1,-7
O=C(CC[C@H]1O[C@@H](n2ccc(=O)[nH]c2=O)[C@H](O)[C@@H]1O)N[C@H](Cc1ccccc1)C(=O)NCCCc1ccccc1,-5,/,-3,/,/
Nc1nn(S(=O)(=O)c2ccccc2)cc1-c1ccc([N+](=O)[O-])cc1,74*,-4,?,0,10
Cc1sc(NC(=O)c2ccco2)c(CN2CCN(c3ccc(F)cc3)CC2)c1C,-4,33*,1,1,-5
Cc1ccc(C(c2cc(Cl)c3cccnc3c2O)N2CCN(C)CC2)cc1 (configuration not stated),-18,39*,-19,1,-2
CCC1(c2ccc(F)cc2)NC(=O)N(CC(=O)Nc2cc(C)on2)C1=O (configuration not stated),1,2,6,1,20
Cc1ccc(S(=O)(=O)N/N=C\c2ccc([N+](=O)[O-])o2)cc1,1,6,0,-1,-3
CCOC(=O)C1CCCN(C(=O)c2cc3c(=O)n4ccccc4nc3s2)C1 (configuration not stated),-30,2,-5,1,44*
CCc1nnc(N/N=C/c2c(F)cccc2Cl)n1N,15,2,41*,-1,-2
COc1ccc(N(C)S(=O)(=O)c2cccc(C(=O)Nc3cccc(C(=O)NC4CC4)c3)c2)cc1,-4,-17,-2,0,-4
CC(CCc1ccccc1)NC(=O)COC(=O)c1ccc([N+](=O)[O-])cc1 (configuration not stated),5,-12,0,0,38*
CCCC(C)(C)C(=O)N1CCC1(C)C(=O)NS(=O)(=O)c1ccccc1Cl (configuration not stated),-3,/,0,/,/
CC(OC(=O)c1cccs1)C(=O)NCc1cccs1 (configuration not stated),1,-8,2,0,2
COc1ccccc1C1CCN(Cc2ccc(C)cc2)CC1,-14,95*,-3,-1,-27
O=C1NC(=S)SC1=Cc1ccccn1,-11,/,-14,/,/
O=[N+]([O-])c1nn(-c2ccc3c(c2)OCCO3)n(O)c1=NC1CCCCCC1,85*,-13,?,0,5
CCCCN(CC)CCCNC(=O)c1ccc2c(c1)N(Cc1ccc(C)cc1)C(=O)c1ccccc1S2,/,/,/,0,-4
CC(C)(C)OC(=O)N1CCC[C@H]1C(=O)Nc1ccc(Br)cc1,-12,10,2,-1,-3
C=CCn1c(-c2cc(OC)cc(OC)c2)n[nH]c1=S,-4,-17,1,0,3
CCc1cc(C(=O)NCC(c2ccco2)N2CCCCC2)sc1C (configuration not stated),-36,39*,-4,0,-31
SMILES,D2 PAM-1,D2 antag,D2 ag-1,D2 ag-2,D2 PAM-2
CCCC(=O)CN1C(=O)C2(OCCO2)c2ccccc21,-17,-13,-1,0,36*
COc1cc2cnc(-c3ccccc3)c(-c3cccc(C(F)(F)F)c3)c2cc1OC,162*,-2,?,-1,1
N#Cc1c(SCC(=O)Nc2nncs2)sc2c(O)cc(=O)[nH]c12,0,6,-6,-1,-20
CC1CCCC(NC(=O)COC(=O)c2cccc(NS(=O)(=O)/C=C/c3ccccc3)c2)C1C (configuration not stated),25,50*,2,-1,17
[O-][n+]1onc2c3cc(-c4ccccc4)nnc3ccc21,53*,-23,8,-1,3
Cc1c(N2C(=O)c3ccc(Br)cc3C2=O)c(=O)n(-c2ccccc2)n1C,12,-6,2,0,19
CC(=O)Nc1ccc(C(=O)N2CCCCC2c2cc(C(=O)N3CCOCC3)no2)cc1 (configuration not stated),-7,/,-6,/,/
CCN1CCCC1CNC(=O)c1cc(S(N)(=O)=O)ccc1OC (configuration not stated),-33,/,-6,/,/
COc1ccc(OC)c(NC(=O)CN2C(=O)CSc3ccc(S(=O)(=O)N4CCCC4)cc32)c1,-2,-10,-5,0,33*
CCCCC(=NCCc1c(C)[nH]c2ccc(OC)cc12)C1=C(O)CC(c2ccccc2)CC1=O (configuration not stated),-20,-13,2,6,33*
Cc1[nH]c2ccccc2c1/C=N/NC(=O)c1cccc(F)c1,-6,-12,-9,-1,-7
O=C(Nc1ccc(C(=O)O)cc1)/C(=C\c1ccc2c(c1)OCO2)NC(=O)c1ccccc1Cl,-10,/,-2,/,/
COc1ccc(OCC(=O)NNC(=O)c2cccs2)cc1,10,1,1,0,3
O=C(Nc1ccnn1C1CCN(C/C=C/c2ccccc2)CC1)c1ccccc1Cl,-14,80*,?,83*,-25
CCC(C(=O)N1CCN(c2cc(Cl)ccc2C)CC1)n1nc(C)c2sc3ccccc3c2c1=O (configuration not stated),/,/,/,-1,-1
O=C(CNC(=O)c1ccc2c(c1)OCCO2)N/N=C/c1ccco1,-4,4,-2,0,5
Cc1[nH]n(-c2ccccc2)c(=O)c1/C=N/N(C)c1ccccc1,74*,-15,10,-1,-6
O=C(Nc1ccc(Cl)c(C(F)(F)F)c1)N1CCCC(O)C1 (configuration not stated),-26,30*,-1,0,4
Cc1cccc(NC(=S)NC2CC3CCC(C2)N3Cc2ccco2)c1 (configuration not stated),-28,39*,0,0,-20
CCc1nn(C(CC)C(=O)NCCCN2CC(C)CC(C)C2)c(=O)c2cc3oc(C)cc3n12 (configuration not stated),-35,64*,-4,0,-33
Cn1c(CN2CCCCC2)nc2cc(NC(=O)c3cccc(Br)c3)ccc21,-6,9,-2,-1,-7
CC1CCCCN1C(=O)CSc1nc2ccccc2nc1Cc1ccc(Cl)cc1 (configuration not stated),/,/,/,1,-2
CSc1nc2c(c(=O)n1C)SC(C)C2 (configuration not stated),-3,20,-2,1,1
Cc1cccc(-c2cc(NC(=O)COc3ccccc3F)n(-c3ccccc3)n2)c1,/,/,/,0,-4
COc1cccc(-n2cc(CN(C)C(=O)C3CCC(=O)N(C4CC4)C3)cn2)c1 (configuration not stated),-7,/,-3,/,/
COc1ccccc1N1CCN(C(=O)C2CC=CCC2C(=O)O)CC1 (configuration not stated),-35,33*,-2,0,-28
CN1C(=O)c2ccccc2Sc2ccc(NC(=O)NCc3cccc(Cl)c3)cc21,/,/,/,-1,21
